Source: PubChem BioAssay (Tox21)
Results filed as inconclusive are left out. A call without a number means that no potency is given here. Activity calls are given as the source filed them. Unless noted, calls follow the shape of the dose curve; as a rule, active = well fitted curve in the direction sought with a large enough effect in the repeat runs; inconclusive = weak or mixed curves; inactive = no such curve, though single readings can be large; an effect the other way counts as inactive or inconclusive.

Columns and labels:
[1] = A CellTox Green Cytotoxicity Assay to monitor cytotoxicity in HepG2 cells - 0 hour (AID 1224882); also: nearly all actives have a fitted effect of over 35% in size
Procedure, shortened: (§1)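 Fluorescent DNA-binding dye, 600 HepG2 cells/well, 5 h preincubation then compound in DMSO; same plates read at 0–40 h, 37 C.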

[2] = A CellTox Green Cytotoxicity Assay to monitor cytotoxicity in HepG2 cells - 32 hour (AID 1224883); also: nearly all actives have a fitted effect of over 50% in size
Procedure, shortened: as §1

[3] = A CellTox Green Cytotoxicity Assay to monitor cytotoxicity in HEK293 cells - 8 hour (AID 1224884); also: nearly all actives have a fitted effect of over 35% in size
Procedure, shortened: (§2)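 Homogeneous no-lysis format: HEK293 cell suspension mixed with CellTox Green reagent, seeded, incubated 5 h at 37 C/5% CO2, then dosed by pintool with compound in DMSO.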

[4] = qHTS RealTime-Glo MT Cell Viability Assay in HepG2 cells - 16 hour (AID 1224885); also: nearly all actives have a fitted effect of over 50% in size
Procedure, shortened: (§3)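 Cells + NanoLuc/prosubstrate dispensed (600 cells/well) → 5 h at 37 C/5% CO2 → compounds in DMSO transferred → 40 h incubation at 37 C, luminescence read at 0, 8, 16, 24, 32, 40 h.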

[5] = qHTS RealTime-Glo MT Cell Viability Assay in HEK293 cells - 24 hour (AID 1224886); also: top concentration of the series differs between compounds; nearly all actives have a fitted effect of over 50% in size
Procedure, shortened: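 Tox21 10K qHTS, HEK293, 600 cells/well, RealTime-Glo reagent co-dispensed with cells; 5 h preincubation, compound by pintool, 37 C, luminescence at 0–40 h.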

[6] = qHTS RealTime-Glo MT Cell Viability Assay in HEK293 cells - 8 hour (AID 1224887); also: top concentration of the series differs between compounds; nearly all actives have a fitted effect of over 50% in size
Procedure, shortened: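 Measured as luminescence from the same continuously cultured HEK293 wells at successive time points (0, 8, 16, 24, 32, 40 h) after compound addition. Reagent present from seeding; dosing at 5 h; incubation 37 C.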

[7] = A CellTox Green Cytotoxicity Assay to monitor cytotoxicity in HEK293 cells - 16 hour (AID 1224888); also: nearly all actives have a fitted effect of over 35% in size
Procedure, shortened: as §2

[8] = qHTS RealTime-Glo MT Cell Viability Assay in HepG2 cells - 0 hour (AID 1224889); also: nearly all actives have a fitted effect of over 50% in size
Procedure, shortened: as §3

[9] = qHTS assay to identify small molecule antagonists of the estrogen receptor alpha (ER-alpha) signaling pathway using the BG1 cell line in the presence of 0.1 nM 17-beta-estradiol - cell viability counter screen (AID 1259241); also: nearly all actives have a fitted effect of over 40% in size
Procedure, shortened: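 Measures cytotoxicity alongside the ER-alpha antagonist readout: VM7Luc4E2 cells, charcoal-stripped serum, 0.1 nM 17beta-estradiol final, 22 hr compound incubation at 37C, CellTiter-Fluor fluorescence.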

[10] = qHTS assay to identify small molecule antagonists of the androgen receptor (AR) signaling pathway using the MDA cell line in the presence of 0.5 nM R1881 - cell viability counter screen (AID 1259242); also: nearly all actives have a fitted effect of over 45% in size
Procedure, shortened: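 Human breast carcinoma MDA-kb2 cells, cultured without CO2, receive compounds alongside 0.5 nM (final) R1881 agonist. After 16 hr at 37C, viability is taken as live-cell protease signal.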

[11] = molecular target: Estrogen receptor (Homo sapiens) (UniProt P03372); assay: qHTS assay to identify small molecule antagonists of the estrogen receptor alpha (ER-alpha) signaling pathway using the BG1 cell line in the presence of 0.1 nM 17-beta-estradiol (AID 1259244); also: nearly all actives have a fitted effect of over 50% in size
Sequence of Estrogen receptor (Homo sapiens) (P03372 whole entry, looked up): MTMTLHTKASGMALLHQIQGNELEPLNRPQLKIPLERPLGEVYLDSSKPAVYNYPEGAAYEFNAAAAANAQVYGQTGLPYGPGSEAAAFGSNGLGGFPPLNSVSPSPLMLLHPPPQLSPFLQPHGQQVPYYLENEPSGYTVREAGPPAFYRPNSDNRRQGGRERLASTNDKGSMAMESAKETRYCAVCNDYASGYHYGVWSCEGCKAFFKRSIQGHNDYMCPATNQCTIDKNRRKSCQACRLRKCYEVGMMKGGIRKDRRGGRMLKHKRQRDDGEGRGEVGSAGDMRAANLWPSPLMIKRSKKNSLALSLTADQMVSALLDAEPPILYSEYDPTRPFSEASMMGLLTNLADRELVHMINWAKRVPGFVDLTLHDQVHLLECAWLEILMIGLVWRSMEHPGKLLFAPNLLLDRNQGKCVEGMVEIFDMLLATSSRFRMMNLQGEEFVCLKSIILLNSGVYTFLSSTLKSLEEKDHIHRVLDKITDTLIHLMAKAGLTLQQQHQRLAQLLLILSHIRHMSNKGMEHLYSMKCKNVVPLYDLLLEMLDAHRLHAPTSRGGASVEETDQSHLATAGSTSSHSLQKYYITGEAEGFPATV
Procedure, shortened: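 Seeding of stripped-serum-adapted VM7Luc4E2 cells, 24 h attachment, compound transfer, then 0.1 nM final 17beta-estradiol; after 22 h incubation, ONE-Glo reagent and luminescence reading.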

[12] = qHTS assay to identify small molecule phospholipidosis (PLD) inducers (AID 1259344; active = well fitted curve in the direction sought with a large enough effect; an effect the other way counts as inactive or inconclusive)
Procedure, shortened: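 Read-out is LipidTOX Red fluorescence (ex 595/em 615) imaged in HepG2 cells after 24 h compound exposure at 37 C, with Hoechst nuclear counterstain (ex 352/em 461) allowing per-cell normalisation.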

[13] = qHTS assay to identify small molecule HDAC inhibitors (AID 1259364);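 also: wild-type HCT-116 cells with endogenous class I/II HDAC activity; top concentration of the series differs between compounds; nearly all actives have a fitted effect of over 45% in size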
Procedure, shortened: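 After a 2 hr compound incubation (37C, 5% CO2), HCT-116 cells seeded at 1,500/well the day before received HDAC-Glo reagent; signal read as luminescence after 30 min at room temperature.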

[14] = qHTS assay to identify small molecule HDAC inhibitors - cell viability counter screen (AID 1259365)
Procedure, shortened: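 Following a 2hr exposure of overnight-plated wild-type HCT-116 cells to DMSO-delivered compounds, CellTiter-Glo was added and luminescence recorded after 30min at room temperature.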

[15] = qHTS assay to identify small molecule agonists of the sonic hedgehog signaling (Shh) pathway - cell viability counter screen (AID 1259366); also: nearly all actives have a fitted effect of over 50% in size
Procedure, shortened: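 After a 4hr attachment at 37C, NIH/3T3 cells bearing an integrated Gli1-driven luciferase reporter were dosed with compounds. Treatment lasted 24hr, with the final hour including CellTiter-Fluor for a fluorescence viability measurement.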

[16] = qHTS assay to identify small molecule antagonists of the sonic hedgehog signaling (Shh) pathway - cell viability counter screen (AID 1259367); also: nearly all actives have a fitted effect of over 55% in size
Procedure, shortened: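 Fluorescence read-out (CellTiter-Fluor, 1 hr at 37C) taken after 23 hr compound treatment of 3T3 Gli1-Luc cells stimulated with conditioned medium. Cells were seeded at 2,000 per well and pre-incubated 4 hr.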

[17] = qHTS assay to identify small molecule agonists of the sonic hedgehog signaling (Shh) pathway (AID 1259368; calls by dose curve;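 also: NIH/3T3-derived 3T3Gli1-Luc cells carrying a stable Gli1-driven firefly luciferase reporter; series mostly up to about 92 µM; nearly all actives have a fitted effect of over 15% in size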)
Procedure, shortened: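 Stable NIH/3T3 Gli1-Luc reporter clone; 24 hr cpd exposure after a 4 hr settling period; luminescence endpoint.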

[18] = A CellTox Green Cytotoxicity Assay to monitor cytotoxicity in HepG2 cells - 8 hour (AID 1224890); also: nearly all actives have a fitted effect of over 45% in size
Procedure, shortened: as §1

[19] = molecular target: Androgen receptor (Homo sapiens) (UniProt P10275); assay: qHTS assay to identify small molecule antagonists of the androgen receptor (AR) signaling pathway using the MDA cell line in the presence of 0.5 nM R1881 (AID 1259243)
Sequence of Androgen receptor (Homo sapiens) (P10275 whole entry, looked up): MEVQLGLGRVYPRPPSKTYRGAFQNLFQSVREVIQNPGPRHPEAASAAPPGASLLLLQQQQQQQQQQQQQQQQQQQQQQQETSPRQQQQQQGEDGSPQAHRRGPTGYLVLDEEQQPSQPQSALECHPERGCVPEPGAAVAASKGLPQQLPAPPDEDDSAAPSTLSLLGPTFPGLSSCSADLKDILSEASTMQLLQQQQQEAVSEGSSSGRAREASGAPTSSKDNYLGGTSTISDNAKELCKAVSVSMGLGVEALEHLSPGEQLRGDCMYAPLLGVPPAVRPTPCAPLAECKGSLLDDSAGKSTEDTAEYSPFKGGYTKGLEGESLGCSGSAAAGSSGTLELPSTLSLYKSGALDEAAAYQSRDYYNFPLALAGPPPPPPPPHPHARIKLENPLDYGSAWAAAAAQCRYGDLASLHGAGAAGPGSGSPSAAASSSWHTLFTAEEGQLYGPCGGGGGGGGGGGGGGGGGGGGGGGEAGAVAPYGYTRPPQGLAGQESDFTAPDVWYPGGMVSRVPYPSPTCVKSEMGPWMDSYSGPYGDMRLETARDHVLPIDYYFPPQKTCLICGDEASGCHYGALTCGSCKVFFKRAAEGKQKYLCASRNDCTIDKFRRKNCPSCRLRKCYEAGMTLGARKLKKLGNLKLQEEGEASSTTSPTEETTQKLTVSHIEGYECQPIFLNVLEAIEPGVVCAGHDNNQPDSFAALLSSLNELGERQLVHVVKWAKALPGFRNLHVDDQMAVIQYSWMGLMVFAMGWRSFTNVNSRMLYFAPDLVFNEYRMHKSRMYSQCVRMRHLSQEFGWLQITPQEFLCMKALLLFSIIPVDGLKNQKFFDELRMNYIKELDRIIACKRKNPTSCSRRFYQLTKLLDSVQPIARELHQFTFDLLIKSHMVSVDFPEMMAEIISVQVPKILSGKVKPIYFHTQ
Procedure, shortened: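 Cells: MDA-kb2 (MMTV-luc). Stimulus: 0.5 nM R1881. Time: 16 hr, 37C, no CO2. Detection: ONE-Glo luminescence after 30 min at RT.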

| SMILES | Potency [1] | Potency [2] | outcome [3] | outcome [4] | Potency [5] | Potency [6] | outcome [7] | Potency [8] | outcome [9] | outcome [10] | outcome [11] | outcome [12] | Potency [13] | outcome [14] | Potency [15] | Potency [16] | outcome [17] | outcome [18] | Potency [19] |
| --- | --- | --- | --- | --- | --- | --- | --- | --- | --- | --- | --- | --- | --- | --- | --- | --- | --- | --- | --- |
| C[N+](C)(C)CCCCCCCCCC[N+](C)(C)C | inactive | inactive | inactive | inactive | inactive | inactive | inactive | inactive | inactive | inactive | inactive | inactive | inactive | inactive | inactive | inactive | inactive |  |  |
| CC(C)(N)C#N | inactive |  | inactive | inactive |  |  | inactive | inactive | inactive | inactive | inactive |  | inactive | inactive | inactive | inactive | inactive | inactive |  |
| Nc1ccccn1 | inactive |  | inactive | inactive | inactive | inactive | inactive | inactive |  | inactive |  |  | inactive | inactive | inactive | inactive | inactive |  |  |
| C=CCOCC(O)CO (configuration not stated) |  |  | inactive | inactive | inactive |  |  | inactive | inactive | inactive | inactive |  | inactive | inactive | inactive | inactive | inactive |  |  |
| C=C(C)C(=O)OCCOCCOCCOCCOC(=O)C(=C)C | inactive | inactive | inactive | inactive | inactive | inactive | inactive | inactive | inactive | inactive |  |  | inactive | inactive |  | inactive | inactive | inactive |  |
| CCO[Si](OCC)(OCC)c1ccccc1 | inactive |  | inactive | inactive |  | inactive | inactive | inactive | inactive | inactive |  |  | inactive | inactive | inactive | inactive | inactive | inactive |  |
| O=C(c1ccccc1O)c1ccccc1O | inactive | inactive | inactive | inactive |  | inactive | inactive |  | inactive | inactive | inactive |  | inactive | inactive | inactive | inactive | inactive | inactive | 24.1 µM (active) |
| O=S(=O)(O)c1cccc2c(S(=O)(=O)O)cccc12 | inactive | inactive | inactive | inactive |  | inactive |  | inactive |  | inactive |  |  | inactive | inactive | inactive | inactive |  | inactive |  |
| NC(=O)N[C@@H](CCC(=O)O)C(=O)O |  | inactive | inactive | inactive |  | inactive | inactive | inactive | inactive | inactive |  | inactive | inactive | inactive | inactive | inactive | inactive | inactive |  |
| [Ca+2] | inactive |  | inactive | inactive |  | inactive | inactive | inactive | inactive | inactive |  |  | inactive | inactive | inactive | inactive | inactive | inactive |  |
